Screening results (PubChem)
ID4 binder: ID4 (human) binding; hit rate 1.2% among 31,000; AID 624137; small molecule microarray, Flag-ID4 binding, fluorescence F/B; calls only; call rule not given here;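 note: a binder raises fluorescence above local background on the spot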
mut p53 react: re-activators of the mutant p53 pathway. SW480 PUMA-promoter luciferase, p53 mutant reactivation. activation, % at 9.98 µM. AID 624151. hit rate 1.5% among 28,000; in the data active = activation above about 52%
STK33 kin inh: blocks human STK33 kinase activity; ADP-Glo luminescence, MBP substrate; Q9BYT3; hit rate 0.44% among 27,000; inhibition, % at 12.5 µM; in the data active = inhibition above about 20%
Target sequence (Q9BYT3 whole entry, looked up): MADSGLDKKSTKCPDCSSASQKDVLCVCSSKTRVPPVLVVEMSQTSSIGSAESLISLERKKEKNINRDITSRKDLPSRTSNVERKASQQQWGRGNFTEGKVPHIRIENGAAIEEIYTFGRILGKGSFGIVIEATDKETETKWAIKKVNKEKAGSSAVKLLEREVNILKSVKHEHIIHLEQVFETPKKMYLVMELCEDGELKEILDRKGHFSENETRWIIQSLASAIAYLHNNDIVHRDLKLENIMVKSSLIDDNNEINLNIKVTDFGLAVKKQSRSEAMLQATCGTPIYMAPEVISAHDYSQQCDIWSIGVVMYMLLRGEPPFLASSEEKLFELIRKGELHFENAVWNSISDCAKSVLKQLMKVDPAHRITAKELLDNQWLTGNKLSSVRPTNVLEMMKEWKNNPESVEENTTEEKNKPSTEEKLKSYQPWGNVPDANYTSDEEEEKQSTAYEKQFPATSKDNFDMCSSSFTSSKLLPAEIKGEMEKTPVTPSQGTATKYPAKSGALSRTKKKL
Numbers without * were called inactive. Most compounds without a hit are left out; they make up all but 2.1% or so of the library.

`C[C@@H]1CN([C@H](C)CO)S(=O)(=O)c2ccc(-c3cccc(C(=O)N(C)C)c3)cc2O[C@H]1CN(C)C(=O)Nc1ccc(F)cc1` gave ID4 binder active and mut p53 react 9.6.
Screening COC(=O)c1cn(CCCNC(=O)[C@H](Cc2ccccc2)NS(=O)(=O)c2ccc(C)cc2)nn1 returned ID4 binder active.
For NC(=O)C1CCN(CCC(=O)Nc2ccc(F)cc2)CC1 the results were ID4 binder inactive, mut p53 react -5.7 and STK33 kin inh 3.1.
`COc1ccc(-c2coc3c(OC)c(OC)ccc3c2=O)cc1` gave STK33 kin inh -1.1.
Screening Cc1[nH]c2ccccc2c1C(=O)CSc1ncn[nH]1 returned ID4 binder inactive, mut p53 react 4.6 and STK33 kin inh -1.2.
For COc1ccc(N(C(=O)C2CCCCC2)S(=O)(=O)c2cc(OC)ccc2OC)cc1 the results were ID4 binder inactive, mut p53 react -8.0 and STK33 kin inh 3.7.
`COc1cc(OC)cc(C(=O)NCc2nc(-c3ccccc3)no2)c1` gave ID4 binder inactive, mut p53 react -2.3 and STK33 kin inh -1.8.
Screening Cc1cc(C)nc(Nc2n[nH]c(COc3ccccc3)n2)n1 returned ID4 binder inactive, mut p53 react inconclusive and STK33 kin inh 1.4.
For COc1ccc(-c2nnc(SCC(=O)Nc3cc(Cl)c(Cl)cc3Cl)n2C)cc1 the results were ID4 binder inactive, mut p53 react -2.3 and STK33 kin inh -0.7.
CSc1c(C#N)c(-c2ccc(Cl)cc2)nn1C was read as STK33 kin inh 2.9.
Screening O=C(Cn1nnc2ccccc21)c1ccc(Oc2ccc([N+](=O)[O-])cc2)cc1 returned ID4 binder inactive, mut p53 react -5.7 and STK33 kin inh 1.7.
For CC(C)C(NS(=O)(=O)c1c(Cl)cccc1Cl)C(=O)O (stereo not given) the results were ID4 binder inactive, mut p53 react 3.8 and STK33 kin inh 0.9.
`N#Cc1c(-c2ccccc2)nc(SCC(=O)Nc2ccc(Oc3ccccc3)cc2)[nH]c1=O` gave ID4 binder inactive, mut p53 react 12.5 and STK33 kin inh -6.5.
O=[N+]([O-])c1ccccc1OCCCCSc1ncccn1 was read as ID4 binder inactive, mut p53 react 23.4 and STK33 kin inh 7.4.
`COc1ccc(-n2nnnc2SCC(=O)Nc2ccc(F)cc2F)cc1` gave ID4 binder inactive, mut p53 react 9.4 and STK33 kin inh 4.4.
COCCSc1nnc(NC(=O)c2sc3ccccc3c2Cl)s1 was read as ID4 binder inactive, mut p53 react 67.0* and STK33 kin inh -0.8.
`CC(=O)Oc1ccc(NC(=O)COc2cccc(C)c2C)c(C(=O)O)c1` gave ID4 binder inactive, mut p53 react -6.0 and STK33 kin inh -3.4.
For C[C@H](CO)N1C[C@H](C)[C@@H](CN(C)C(=O)Nc2ccccc2F)Oc2cc(-c3ccc(C(=O)N(C)C)cc3)ccc2S1(=O)=O the results were ID4 binder active and mut p53 react -7.7.
Cc1sc2ncnc(SCC(=O)C(C)(C)C)c2c1C was read as ID4 binder inactive, mut p53 react 59.9* and STK33 kin inh -2.2.
COc1ccc(NC(=O)C(C)Oc2ccccc2)cc1NC(=O)c1ccco1 (stereo not given) was read as ID4 binder inactive, mut p53 react -0.2 and STK33 kin inh 3.5.
CC1(C)Cc2nc3sc4c(=O)n(CC(=O)NCCc5ccccc5)cnc4c3cc2CO1 was read as ID4 binder inactive, mut p53 react 11.8 and STK33 kin inh -3.8.
Screening COc1ccccc1-c1ccc2c(c1)O[C@H](CN(C)Cc1ccc3c(c1)OCO3)[C@H](C)CN([C@@H](C)CO)S2(=O)=O returned ID4 binder inactive and mut p53 react -18.0.
Cc1nn(C)c(-c2n[nH]c(=S)n2-c2ccc(CC(=O)O)cc2)c1Br was read as ID4 binder inactive, mut p53 react 4.0 and STK33 kin inh 2.2.
COc1ccc(NC(=O)CN(C)S(=O)(=O)c2ccc(C)cc2)c(OC)c1 was read as ID4 binder inactive, mut p53 react -4.1 and STK33 kin inh 0.5.
For Cc1cc(=O)[nH]c(SCCOc2ccc(Br)cc2Cl)n1 the results were ID4 binder inactive, mut p53 react 80.5* and STK33 kin inh -0.9.
COc1ccc(C(=O)NCc2n[nH]c(=S)n2C)cc1OC was read as ID4 binder inactive, mut p53 react -4.8 and STK33 kin inh -1.6.
`CC(=O)c1cccc(NC(=O)NCc2cc(C)n(C)n2)c1` gave ID4 binder inactive, mut p53 react 6.1 and STK33 kin inh -0.2.
For C#CCOc1ccc(C(Nc2ccccn2)c2ccc3cccnc3c2O)cc1 (stereo not given) the results were ID4 binder inactive, mut p53 react -8.6 and STK33 kin inh 8.7.
CCC(Sc1nnc(-c2ccc(NC(C)=O)cc2)n1C)C(=O)Nc1ccc(Cl)cc1 (stereo not given) was read as ID4 binder inactive, mut p53 react -5.7 and STK33 kin inh -0.5.
O=c1c(-c2ccc(O)cc2)coc2cc(O)cc(O)c12 was read as ID4 binder inactive, mut p53 react 53.0* and STK33 kin inh 8.7.
For Cc1ccn2cc(-c3cccc(NS(=O)(=O)c4cccc([N+](=O)[O-])c4)c3)nc2c1 the results were ID4 binder inactive, mut p53 react 169.7* and STK33 kin inh 1.7.
For O=C(CSc1nnc(-c2ccncc2)n1-c1cccc(C(F)(F)F)c1)c1ccc(F)cc1 the results were ID4 binder inactive, mut p53 react 12.9 and STK33 kin inh 0.7.
COc1ccc(NC(=O)C(C)Oc2ccccc2)c([N+](=O)[O-])c1 (stereo not given) was read as ID4 binder inactive, mut p53 react 86.2* and STK33 kin inh 7.2.
Screening COc1ccccc1OCC(=O)Nc1cccc(-c2nnc(-c3ccco3)o2)c1 returned ID4 binder inactive, mut p53 react 62.2* and STK33 kin inh 15.8.
Screening CSc1cccc(NC(=O)C(C)N(c2ccc(C)c(C)c2)S(C)(=O)=O)c1 (stereo not given) returned ID4 binder inactive, mut p53 react 0.1 and STK33 kin inh 0.7.
For O=C(COc1ccc2ccccc2c1Br)Nc1cccnc1 the results were ID4 binder inactive, mut p53 react 79.9* and STK33 kin inh 0.8.
`COc1cc2c(cc1OC)CN(C(=O)[C@H]1[C@@H]3C(=O)O[C@@H](c4ccccc4)[C@@H](c4ccccc4)N3[C@@H](c3ccc(OCCO)cc3)[C@]13C(=O)Nc1ccc(C#CC4=CCCCC4)cc13)CC2` gave ID4 binder inactive and STK33 kin inh 21.8*.
`COc1cccc(NC(=O)COc2ccccc2C(=O)O)c1` gave ID4 binder inactive, mut p53 react -7.6 and STK33 kin inh 13.1.
`N/C(=N\O)c1ccc(N2CCN(c3ncccc3C(F)(F)F)CC2)nc1` gave ID4 binder inactive and mut p53 react 141.8*.
`Cc1cc(N(CC(=O)Nc2cccc(C(F)(F)F)c2)S(C)(=O)=O)ccc1Br` gave ID4 binder inactive, mut p53 react 4.8 and STK33 kin inh 1.8.
`O=C(CSc1nnnn1-c1ccccc1)Nc1ccc(-c2nc3ccccc3s2)cc1` gave ID4 binder inactive, mut p53 react 30.1 and STK33 kin inh 10.2.
Screening Cc1ccccc1NC(=O)CSc1nc(-c2ccc(Cl)cc2)cc(C(F)(F)F)n1 returned ID4 binder inactive, mut p53 react -34.3 and STK33 kin inh -0.9.
